PubChem BioAssay (NCATS)
Several values for one entry are separate records, joined by “and”; a condition that tells them apart may be missing. Identical values can stand only once. Records with an inconclusive call do not appear. Unmarked numbers belong to inactive results. Activity calls are given as the source filed them. The call rests on the fitted dose curve; in most records, active means well fitted cell-killing curve with a large enough effect; inconclusive means small, poorly fitted or top-dose-only effect; inactive means flat fitted curve, though single readings scatter.

Experiment: Cellular viability qHTS for adrenocortical cancer (ACC) cell line NCI-H295R (AID 1963990); further: nearly all actives have a fitted effect of over 60% in size
Conditions: CellTiter-Glo ATP luminescence, 48 h; series mostly up to 46.1 µM; activity change, negative = viability loss: at the top concentration
Text: PI: Naris Nilubol, MD Surgical Oncology Program, National Cancer Institute (NCI) National Institute of Health (NIH), Bethesda, Maryland Adrenocortical cancer (ACC) is a rare malignancy with poor survival outcomes and few treatment options. Currently, mitotane is the only FDA-approved therapy for ACC. Although adjuvant radiation therapy is rarely utilized, it has the potential to improve survival in select cases. Through a quantitative high-throughput drug screen (qHTS), we identified auranofin (AF), a thioredoxin reductase (TXNRD) inhibitor, as a promising candidate drug. This study aims to evaluate whether AF can enhance the efficacy of radiation therapy in the treatment of ACC. Two human ACC cell lines, SW-13 and NCI-H295R, were screened using the National Center for Advancing Translational Sciences (NCATS) Pharmaceutical Collection (NPC) and the Mechanism Interrogation PlatE (MIPE) library (~4,991 compounds). CellTiter-Glo (Cat # G7570, Promega, Madison, WI) was utilized to measure cell viability. Described herein are the results of the corresponding viability assay.
PROTOCOL TABLE (as described by Inglese J, Shamu CE and Guy RK. 2007) SEQUENCE No. (e.g., 1, 2, 3, etc.); […] (e.g., Cells, Incubation, Reagent, etc.); VALUE; DESCRIPTION. 1; Cells; 5 uL; white, solid-bottom, 1536-well tissue-culture treated plates. 2; Time; overnight culture at 37C with 5% CO2. 3; Compounds and control; 23 nL; Kalypsis pin tool (Wako USA) equipped with a 1536-well pin head to transfer to the assay plates. 4; Time; 48 hours; 37C with 5% CO2. 5; Reagent; 4 uL; CellTiter-Glo luminescent substrate mix. 6; Time; 20 min at room temperature. 7; Detection; Luminescence; ViewLux plate reader NOTES (numbers refer to Sequence numbers above) 1. NCI-H295R cells were harvested from a T175 flask and resuspended in ITS-supplemented DMEM serum-free medium at a concentration of 300 000 cells/mL. Then 5 uL of resuspended cells were dispensed into each well of white, solid-bottom, 1536-well tissue-culture-treated plates using a multidrop combi dispenser. The plates were covered with stainless steel gasket lids. 2-3. The plates were cultured overnight at 37C with 5% CO2. Twenty-three nL of compounds (eight selected concentrations from the NPC / MIPE) or positive control (10 mM stock of bortezomib) in DMSO was transferred to each well of the assay plate using a pin tool (Kalypsys, San Diego, CA, USA). The final concentration of the compounds in the 5 uL assay volume ranged from 0.5 nM to 46 uM. 4-6. After 48 hours of incubation at 37C and 5% CO2, 4 uL of CellTilter-Glo luminescent substrate mix (Promega, Madison, WI, USA) was added to each well. Then the plates were incubated for 20 minutes at room temperature. 7. After incubation, luminescence was measured using a ViewLux plate reader (PerkinElmer, Waltham, MA, USA) with a clear filter was used to measure the number of metabolically competent cells. To determine compound activity in the qHTS assay, the titration-response data for each sample was plotted and modeled by a four-parameter logistic fit yielding IC50 and efficacy (maximal response) values. Raw plate reads for each titration point were normalized relative to positive control ([…], 100% inhibition) and DMSO-only wells (basal, 0%). REFERENCES: Inglese J, Shamu CE and Guy RK, Reporting data from high throughput screening of small molecule libraries, Nature Chemical Biology, 2007, 3(8): 438-441. doi.org/10.1038/nchembio0807-438.

Structure (SMILES)	Potency	activity change, negative = viability loss
COC(=O)C1=C(C)NC(C)=C(C(=O)OCCCN2CCC(c3ccccc3)(c3ccccc3)CC2)C1c1cccc([N+](=O)[O-])c1 (stereo not given)	7.08 µM (active) and 8.2 µM (active)	
CC1(c2ccccc2)OC(C(=O)O)=CC1=O (stereo not given)		-8.54%
COc1ccc(/C(C)=C/C(=O)O)c(OC)c1		-3.92%
COC(=O)N(C)c1c(N)nc(-c2nn(Cc3ccccc3F)c3ncccc23)nc1N		-6.01%
COCCn1c2c([n+](Cc3cnccn3)c1C)C(=O)c1ccccc1C2=O	2.82 µM (active)	
Cc1cccc(-c2[nH]c(CNc3ccccc3F)nc2-c2ccc3ncnn3c2)n1		1.57%
NCCCCCC(=O)O	inactive	
COc1cc(N)c(Cl)cc1C(=O)NC1CCN(Cc2ccccc2)CC1		-29.2%
C[C@H](NC(=O)c1sccc1OCc1ccc(Cl)cc1)c1ccccc1	28.2 µM (active)	
COCc1c(-c2ccc(NC(=O)Nc3cc(C(F)(F)F)ccc3F)c(F)c2)c2c(N)ncnn2c1CN1CCOCC1		-24.6%
C=CC(=O)Nc1cccc(Oc2nc(Nc3ccc(N4CCN(C)CC4)cc3OC)ncc2Cl)c1	8.91 µM (active)	
CCOc1c(N2CCOCC2)cnn(C)c1=O		-0.0815%
CC(C)(C)C(=O)NCCCC(=O)O		-7.04%
OC[C@H]1O[C@@H](O[C@@H]2[C@@H](CO)O[C@](O)(CO)[C@H]2O)[C@H](O)[C@@H](O)[C@H]1O	inactive	
CN1CC[C@H](c2c(O)cc(O)c3c(=O)cc(-c4ccccc4Cl)oc23)[C@H](O)C1	0.103 µM (active)	
COC(=O)c1c(Cl)c(Cl)c(C(=O)OC)c(Cl)c1Cl		-7.67% [at 92.7 µM]
CCc1cc2c(cc1N1CCC(N3CCOCC3)CC1)C(C)(C)c1[nH]c3cc(C#N)ccc3c1C2=O		-7.29% [at 20 µM]
O=C(O)c1cccc(-c2noc(-c3ccccc3F)n2)c1		-29.2%
O=C(O)c1cn(-c2ccc(F)cc2)c2cc(N3CCNCC3)c(F)cc2c1=O	inactive	
CC(N=C(NC#N)Nc1ccncc1)C(C)(C)C (stereo not given)		-4%

Structure (SMILES)	Potency	activity change, negative = viability loss
CC(C)NCC(O)COc1cccc2[nH]ccc12 (stereo not given)		-4.84%
Cc1ccc(NS(=O)(=O)c2ccc3c(c2)C2C=CCC2C(c2ccc(C(=O)O)cc2)N3)cc1C (stereo not given)		-0.155%
CC(=O)NCc1c(I)c(NC(C)=O)c(I)c(C(=O)O)c1I		-1.22%
O=C(O)CCCC[P+](c1ccccc1)(c1ccccc1)c1ccccc1		-16.1%
CC(C)c1ccc2oc3nc(N)c(C(=O)O)cc3c(=O)c2c1	inactive	
CC(=O)OCC(=O)[C@@]1(O)CC[C@H]2[C@@H]3CCC4=CC(=O)CC[C@]4(C)[C@H]3C(=O)C[C@@]21C	inactive	
COc1cc2c(cc1OC)C(=O)CC2		-13.3%
COc1cc2ncnc(Nc3cccc(Br)c3)c2cc1OC		-27.2%
CC(C)NCC(O)c1ccc(O)c(O)c1 (stereo not given)	inactive	
CN1CCN(c2ccc3nc(-c4c(N)c5c(F)cccc5[nH]c4=O)[nH]c3c2)CC1	17.8 µM (active)	
CC(=O)Nc1ccc([C@H](C)C(=O)Nc2ncc(C(C)C)s2)cc1	3.55 µM (active)	
CCN1CCCC1=O		-0.703%
Nc1ccn(C[C@@H](CO)OCP(=O)(O)O)c(=O)n1		1.71% [at 9.17 µM]
O=c1ccn([C@@H]2O[C@H](CO)[C@@H](O)[C@H]2O)c(=O)[nH]1		-7.6%
COC1CCC(N2C(=O)CNc3ncc(-c4ccc(C(C)(C)O)nc4)nc32)CC1 (stereo not given)	15.8 µM (active)	
NS(=O)(=O)c1ccc(Cc2c(-c3cccc(-c4ccccc4)c3)nn(-c3nc(C(=O)O)cs3)c2CC2CC2)cc1	28.2 µM (active)	
C[C@@H]1COC(Nc2ccc3ncnc(Nc4ccc(OCc5nccs5)c(Cl)c4)c3c2)=N1	28.2 µM (active)	
Nc1ccc(C(=O)O)c(O)c1		-2.17%
CC(C)(C)C(=O)OCOP(=O)(COCCn1cnc2c(N)ncnc21)OCOC(=O)C(C)(C)C	18.4 µM (active) and 12.6 µM (active)	
CCOC(=O)n1ccn(C)c1=S		-23.5%
